Among the test systems are PIP5K1A; PIP5K1C; PIP5K2B; PKMYT1; PKN1; PKN2; PLK1.
Common to all, as to conditions: concentration: 1 μM, replicates: in singlicate; n = 1
The subject of a further assay is T1, PIP5K2C.
T1 construct: gene PIP4K2C

The subject of the next assay is T2, PKAC-alpha.
T2 construct: gene PRKACA

The test system of another assay is T3, PKAC-beta.
T3 construct: gene PRKACB
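Further: KINOMEscan kinase panel screen.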

On to `Clc1ccc(-c2nn3ncccc3c2-c2ccnc(Nc3ccc4c(c3)OCCO4)n2)cc1` [GW829116], for which the “%Inh” value in the assay with PIP5K1A stood at 17%; in the assay on PIP5K1C, 0%; with PIP5K2B, 0%; with PIP5K2C, 43%; in the assay on PKAC-alpha, 24%; in the assay with PKAC-beta it was 0%. Besides, the “%Inh” value with PKMYT1 turned out to be 2%; with PKN1, 0%; with PKN2 it was 0%; with PLK1, 0%.
Take `Cl.Cl.NCC(NCc1ccc(-c2ccnc3[nH]ccc23)s1)c1ccccc1` (stereo not shown) [GSK1321565]: the “%Inh” value is recorded as 71% with PIP5K1A; 63% in the assay on PIP5K1C; 45% in the assay with PIP5K2B; 39% in the assay on PIP5K2C; 97.9% in the assay on PKAC-alpha; 94.9% in the assay on PKAC-beta. In addition, the “%Inh” value worked out at 0% in the assay with PKMYT1, 30% in the assay with PKN1, 64% in the assay on PKN2 and 0% in the assay with PLK1.
As for `C[C@@H](Oc1cc(-n2cnc3cc(-c4ccnc(NCCS(C)(=O)=O)c4)ccc32)sc1C(N)=O)c1ccccc1Cl` [GSK907232], the “%Inh” value in the assay on PIP5K1A is given as 5%; in the assay on PIP5K1C, 14%; in the assay on PIP5K2B, 47%; in the assay with PIP5K2C, 30%; in the assay on PKAC-alpha, 0%; with PKAC-beta, 0%. For the same compound, the “%Inh” value in the assay on PKMYT1 worked out at 5%; in the assay with PKN1 it was 35%; with PKN2 it was 0%; with PLK1 it was 100%.
Take `Oc1cc(Nc2ccnc3cc(I)ccc23)ccc1F` [GW552771]: the “%Inh” value turned out to be 8% with PIP5K1A; 13% in the assay with PIP5K1C; 0% in the assay on PIP5K2B; 30% with PIP5K2C; 0% in the assay on PKAC-alpha; 0% in the assay on PKAC-beta. The “%Inh” value in the assay on PKMYT1 was found to be 0%; in the assay with PKN1 it was 19%; in the assay with PKN2 it was 0%; with PLK1, 0%.
Consider `Cc1ccc(S(=O)(=O)Nc2ccc(Nc3nccc(Nc4cccc5[nH]ncc45)n3)cc2)cc1` [GSK581271], for which the “%Inh” value in the assay with PIP5K1A is 0%; in the assay on PIP5K1C, 31%; in the assay with PIP5K2B it was 13%; in the assay on PIP5K2C, 57%; in the assay on PKAC-alpha, 0%; in the assay on PKAC-beta it was 0%. Moreover, the “%Inh” value in the assay with PKMYT1 amounted to 15%; with PKN1, 22%; in the assay with PKN2 it was 0%; in the assay on PLK1, 0%.
Regarding `Cc1cccc(Nc2nc(N[C@H]3CCNC3)ncc2C(N)=O)c1.Cl` [GSK2197149], the “%Inh” value in the assay on PIP5K1A came to 47%; in the assay with PIP5K1C, 76%; in the assay with PIP5K2B it was 65%; in the assay on PIP5K2C it was 0%; in the assay with PKAC-alpha, 19%; with PKAC-beta, 0%. Moreover, the “%Inh” value with PKMYT1 worked out at 0%; in the assay with PKN1, 3%; in the assay with PKN2, 14%; with PLK1 it was 0%.
Take `Cn1cc(-c2ccc3c(c2)CCN3C(=O)Cc2cccc(F)c2)c2c(N)ncnc21` [GSK2603358]: the “%Inh” value in the assay on PIP5K1A stood at 0%; in the assay with PIP5K1C, 56%; in the assay with PIP5K2B, 0%; in the assay on PIP5K2C, 38%; with PKAC-alpha, 0%; in the assay on PKAC-beta, 0%. Moreover, the “%Inh” value in the assay with PKMYT1, with PKN1, in the assay on PKN2 and with PLK1 was 0% throughout.
Turning to `COc1cc(Nc2nccc(-c3c(-c4cccc(NC(=O)c5c(F)cccc5F)c4)nn4ccccc34)n2)cc(OC)c1OC` [GSK323521], the “%Inh” value in the assay with PIP5K1A stood at 0%; in the assay with PIP5K1C it was 45%; with PIP5K2B, 23%; in the assay on PIP5K2C, 27%; in the assay with PKAC-alpha, 0%; in the assay with PKAC-beta, 6%. Besides, the “%Inh” value was determined as 4% in the assay on PKMYT1, 12% in the assay on PKN1, 6% in the assay with PKN2 and 2% in the assay with PLK1.
Consider `Cn1cc(-c2ccc3c(c2)CCN3C(=O)Cc2cccc(Cl)c2)c2c(N)ncnc21` [GSK2606590], for which the “%Inh” value in the assay on PIP5K1A was 0%; in the assay on PIP5K1C it was 22%; with PIP5K2B, 10%; in the assay on PIP5K2C, 1%; in the assay on PKAC-alpha it was 7%; in the assay with PKAC-beta it was 5%. The “%Inh” value with PKMYT1 was 9%; in the assay on PKN1 it was 0%; with PKN2, 0%; in the assay on PLK1, 7%.
For the compound `CCn1c(-c2nonc2N)nc2c(C#CC(C)(C)O)nc(OC[C@H](N)c3ccccc3)cc21` [GSK943949], the “%Inh” value in the assay with PIP5K1A was found to be 0%; in the assay with PIP5K1C it was 90.8%; with PIP5K2B, 0%; in the assay with PIP5K2C, 0%; in the assay on PKAC-alpha, 98%; in the assay on PKAC-beta it was 97.7%. The “%Inh” value is 19% in the assay on PKMYT1, 90.8% in the assay with PKN1, 19% in the assay on PKN2 and 0% in the assay on PLK1.
